In PubChem BioAssay (NCI):
About 83,000 compounds went through this panel and 20% of them were active in at least one assay; those are over-represented in the sample as a whole.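 48-hour exposure, single concentration, 96-well plates; percent growth endpoint where 0 means no net growth. Active: below 10.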 Unmarked numbers belong to inactive results. Activity calls are given as the source filed them.

How the values were obtained:
Experiment in all cases: NCI-60 one-dose screen, 48 h (100 = growth as untreated, 0 = no growth, -100 = all killed)
SR leukemia = settings: 10 µM unless noted
RPMI-8226 leukemia = settings: 10 µM unless noted
OVCAR-8 ovarian = settings: 10 µM unless noted
OVCAR-5 ovarian = settings: 10 µM unless noted
OVCAR-4 ovarian = settings: 10 µM
IGROV1 ovarian = settings: 10 µM unless noted
OVCAR-3 ovarian = settings: 10 µM unless noted
HS 578T breast = settings: 10 µM unless noted
NCI/ADR-RES ovarian = settings: 10 µM unless noted
T-47D breast = settings: 10 µM unless noted
BT-549 breast = settings: 10 µM unless noted
MDA-MB-435 melanoma = settings: 10 µM unless noted
SW-620 colon = settings: 10 µM unless noted
MCF7 breast = settings: 10 µM unless noted
HCT-116 colon = settings: 10 µM unless noted
HCC-2998 colon = settings: 10 µM unless noted
KM12 colon = settings: 10 µM unless noted

Compound: CC(=O)Nc1ccc2nc3ccc(NC(C)=O)cc3[n+](-c3ccccc3)c2c1
- growth (SR leukemia): 83.7%
- growth (RPMI-8226 leukemia): 62.1%
- growth (OVCAR-8 ovarian): 93.5%
- growth (OVCAR-5 ovarian): 113%
- growth (OVCAR-4 ovarian): 86%
- growth (IGROV1 ovarian): 92.8%
- growth (OVCAR-3 ovarian): 49.2%
- growth (HS 578T breast): 263%
- growth (NCI/ADR-RES ovarian): 107%
- growth (T-47D breast): 93.4%
- growth (BT-549 breast): 101%
- growth (MDA-MB-435 melanoma): 123%
- growth (SW-620 colon): 116%
- growth (MCF7 breast): 73.1%
- growth (HCT-116 colon): 95.6%
- growth (HCC-2998 colon): 108%
- growth (KM12 colon): 116%

Compound: COc1ccc(C2CC(c3ccc4ccccc4c3)=NN2c2nc(O)c(C3=c4cc(OC)ccc4=NC3=O)s2)cc1 (stereo not drawn)
- growth (SR leukemia): -30.5% (active)
- growth (RPMI-8226 leukemia): 1.78% (active)
- growth (OVCAR-8 ovarian): -34.6% (active)
- growth (OVCAR-5 ovarian): 0.651% (active)
- growth (OVCAR-4 ovarian): -45.8% (active)
- growth (IGROV1 ovarian): -18.5% (active)
- growth (OVCAR-3 ovarian): -55.5% (active)
- growth (HS 578T breast): -7.14% (active)
- growth (NCI/ADR-RES ovarian): 57%
- growth (T-47D breast): -72.7% (active)
- growth (BT-549 breast): -19.8% (active)
- growth (MDA-MB-435 melanoma): -59.5% (active)
- growth (SW-620 colon): -42% (active)
- growth (MCF7 breast): -29.4% (active)
- growth (HCT-116 colon): -64.5% (active)
- growth (HCC-2998 colon): -70.4% (active)
- growth (KM12 colon): -70.3% (active)

Compound: Fc1cc2[nH]ncc2c2c3c(c(-c4cn[nH]c4C(F)(F)F)nc12)C1CCC3C1 (stereo not drawn)
- growth (SR leukemia): 5.5% (active)
- growth (RPMI-8226 leukemia): 7.73% (active)
- growth (OVCAR-8 ovarian): 10.2%
- growth (OVCAR-5 ovarian): -7.74% (active)
- growth (OVCAR-4 ovarian): 35%
- growth (IGROV1 ovarian): -13% (active)
- growth (OVCAR-3 ovarian): 10.6%
- growth (HS 578T breast): -10.8% (active)
- growth (NCI/ADR-RES ovarian): 55.7%
- growth (T-47D breast): 3.94% (active)
- growth (BT-549 breast): -60.7% (active)
- growth (MDA-MB-435 melanoma): 22.8%
- growth (SW-620 colon): 2.37% (active)
- growth (MCF7 breast): 2.59% (active)
- growth (HCT-116 colon): 1.87% (active)
- growth (HCC-2998 colon): 14.7%
- growth (KM12 colon): 7.9% (active)

Compound: CCn1cc(-c2cc(-c3ccc(Cl)cc3)nc(N)n2)c(-c2ccc(Br)cc2)n1
- growth (SR leukemia): 69.7%
- growth (RPMI-8226 leukemia): 66.2%
- growth (OVCAR-8 ovarian): 84.9%
- growth (OVCAR-5 ovarian): 68.7%
- growth (OVCAR-4 ovarian): 82.2%
- growth (IGROV1 ovarian): 68.1%
- growth (OVCAR-3 ovarian): 88.5%
- growth (HS 578T breast): 96.7%
- growth (NCI/ADR-RES ovarian): 80.3%
- growth (T-47D breast): 48.1%
- growth (BT-549 breast): 91.3%
- growth (MDA-MB-435 melanoma): 92.8%
- growth (SW-620 colon): 99.7%
- growth (MCF7 breast): 72.2%
- growth (HCT-116 colon): 66.3%
- growth (HCC-2998 colon): 92.9%
- growth (KM12 colon): 77.7%

Compound: CCOC(=O)c1nn(C2CCCCO2)c2ccc(NC(=O)CN3CCCC3)cc12 (stereo not drawn)
- growth (SR leukemia): 103%
- growth (RPMI-8226 leukemia): 105%
- growth (OVCAR-8 ovarian): 101%
- growth (OVCAR-5 ovarian): 99.1%
- growth (OVCAR-4 ovarian): 99.4%
- growth (IGROV1 ovarian): 102%
- growth (OVCAR-3 ovarian): 109%
- growth (HS 578T breast): 95.4%
- growth (NCI/ADR-RES ovarian): 103%
- growth (T-47D breast): 102%
- growth (BT-549 breast): 94.3%
- growth (MDA-MB-435 melanoma): 102%
- growth (SW-620 colon): 97.2%
- growth (MCF7 breast): 95.9%
- growth (HCT-116 colon): 89.9%
- growth (HCC-2998 colon): 101%
- growth (KM12 colon): 103%

Compound: CCN(CC)CC(C)Nc1ccc(C)c2sc3ccccc3c(=O)c12 (stereo not drawn)
- growth (SR leukemia): 33.4%
- growth (RPMI-8226 leukemia): 11%
- growth (OVCAR-8 ovarian): 64.2%
- growth (OVCAR-5 ovarian): 68.9%
- growth (OVCAR-4 ovarian): 75.9%
- growth (IGROV1 ovarian): 19.1%
- growth (OVCAR-3 ovarian): 77.5%
- growth (HS 578T breast): 73.8%
- growth (NCI/ADR-RES ovarian): 68.7%
- growth (T-47D breast): 53.6%
- growth (BT-549 breast): 82.3%
- growth (MDA-MB-435 melanoma): 59.1%
- growth (SW-620 colon): 55.8%
- growth (MCF7 breast): 32.6%
- growth (HCT-116 colon): 34.6%
- growth (HCC-2998 colon): 45.9%
- growth (KM12 colon): 55%

Compound: COc1ccc(-c2ccc(NNC(=O)c3ccc(F)cc3)nn2)cc1OC
- growth (SR leukemia): 51%
- growth (RPMI-8226 leukemia): 70.7%
- growth (OVCAR-8 ovarian): 66.8%
- growth (OVCAR-5 ovarian): 50.3%
- growth (OVCAR-4 ovarian): 81.8%
- growth (IGROV1 ovarian): 22.1%
- growth (HS 578T breast): 41.1%
- growth (NCI/ADR-RES ovarian): 65.4%
- growth (T-47D breast): 20%
- growth (BT-549 breast): 58.4%
- growth (MDA-MB-435 melanoma): 83.2%
- growth (SW-620 colon): 75.1%
- growth (MCF7 breast): 51.1%
- growth (HCT-116 colon): 66.2%
- growth (HCC-2998 colon): 90.5%
- growth (KM12 colon): 92.3%

Compound: C[n+]1c(-c2ccccc2)c2cc(N)ccc2c2ccccc21
- growth (SR leukemia): 21.9%
- growth (RPMI-8226 leukemia): 17.7%
- growth (OVCAR-8 ovarian): 34%
- growth (OVCAR-5 ovarian): 107%
- growth (OVCAR-4 ovarian): 29.8%
- growth (IGROV1 ovarian): 23.6%
- growth (OVCAR-3 ovarian): 69.7%
- growth (T-47D breast): 11.9%
- growth (BT-549 breast): 0.585% (active)
- growth (MDA-MB-435 melanoma): 31.5%
- growth (SW-620 colon): 40.5%
- growth (MCF7 breast): 13%
- growth (HCT-116 colon): 30.4%
- growth (HCC-2998 colon): 40.5%
- growth (KM12 colon): 19.1%
